Screening results from PubChem.
RXFP1 agonist: qHTS Assay for Agonists of the Relaxin Receptor RXFP1; Relaxin receptor 1 (Homo sapiens), Q9HBX9; HEK293T-RXFP1 cAMP TR-FRET, 30 min; response scale: percent of porcine relaxin response, buffer zero; Potency, µM (doses to about 57.5 µM), for inactives: top-dose activation, hits mostly activators; 0.3% of 370,000 active; AID 2676, 2010; active means well fitted activation curve with a large enough effect; inconclusive means small, poorly fitted or top-dose-only effect; further: potency means the concentration at half of the fitted maximal effect; on the % scale 0 is the no-effect control and ±100 the full control effect; nearly all actives have a fitted effect of over 60% in size
Target sequence (Q9HBX9 whole entry, looked up): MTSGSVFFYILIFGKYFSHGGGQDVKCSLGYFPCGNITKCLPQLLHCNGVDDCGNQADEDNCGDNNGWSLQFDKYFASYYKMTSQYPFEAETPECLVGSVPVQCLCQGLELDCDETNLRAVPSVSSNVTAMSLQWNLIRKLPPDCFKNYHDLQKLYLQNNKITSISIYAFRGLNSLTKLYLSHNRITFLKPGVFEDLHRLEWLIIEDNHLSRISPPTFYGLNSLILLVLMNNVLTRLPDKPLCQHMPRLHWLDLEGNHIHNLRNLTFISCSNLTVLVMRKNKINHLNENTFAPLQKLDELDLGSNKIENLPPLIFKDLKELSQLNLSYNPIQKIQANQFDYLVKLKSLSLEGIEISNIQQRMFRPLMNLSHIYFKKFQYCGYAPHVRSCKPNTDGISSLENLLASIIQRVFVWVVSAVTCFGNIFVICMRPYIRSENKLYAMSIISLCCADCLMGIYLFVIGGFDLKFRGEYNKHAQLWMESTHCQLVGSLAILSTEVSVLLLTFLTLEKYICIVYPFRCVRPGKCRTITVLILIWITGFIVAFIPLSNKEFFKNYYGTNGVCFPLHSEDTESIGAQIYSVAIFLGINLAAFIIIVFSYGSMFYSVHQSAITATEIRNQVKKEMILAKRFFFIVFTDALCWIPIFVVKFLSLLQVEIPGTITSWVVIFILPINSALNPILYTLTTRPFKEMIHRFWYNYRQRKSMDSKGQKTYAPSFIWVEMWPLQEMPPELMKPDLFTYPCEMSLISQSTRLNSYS
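Agonist response is measured as cAMP accumulation in an RXFP1-transfected HEK293T line under PDE4 inhibition. Values are scaled between buffer-only and 29 nM porcine relaxin, and EC50s come from standard Hill equation fits.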
gsp ag: qHTS for Agonist of gsp, the Etiologic Mutation Responsible for Fibrous Dysplasia/McCune-Albright Syndrome: qHTS; gsp mutant cells, cAMP HTRF, 30 min; Potency, µM (doses to about 76.9 µM), for inactives: at the highest dose activation (cAMP increase), most hits filed as activators; 0.13% of 340,000 active; active means well fitted activation curve with a large enough effect; inconclusive means small, poorly fitted or top-dose-only effect, or another doubt; inactive means no such curve, though single readings can be large or run the other way; cell line not stated here;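 further: phosphodiesterase inhibitor Ro 20-1724 added with compounds to block cAMP breakdown; potency means the concentration at half of the fitted maximal effect; nearly all actives have a fitted effect of over 60% in size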
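Cells stably selected in G418 were plated at 2000/well, grown 16-24 hr, then given compounds in DMSO with the PDE inhibitor […] (300 uM solution added) for 30 min at 37C; cAMP was read by HTRF.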
gsp antag: qHTS for Antagonists of gsp, the Etiologic Mutation Responsible for Fibrous Dysplasia/McCune-Albright Syndrome: qHTS; gsp-mutant cells, cAMP HTRF, 30 min; 0.4% of 340,000 active; AID 624288, 2012; Potency, µM (titrated, usually from 76.9 µM), without a hit: top-dose activity change, negative = inhibition, hits mostly inhibitors; calls by dose curve; cell line not stated here;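 further: intracellular cAMP measured with PDE inhibitor Ro 20-1724 present during compound exposure; potency means the concentration at half of the fitted maximal effect; on the % scale 0 is the no-effect control and ±100 the full control effect; nearly all actives have a fitted effect of over 65% in size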
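Cells in G418 medium, seeded 16-24 h, 37C; buffer exchange to DPBS + 1 mM CaCl2, 0.5 mM MgCl2, 0.05% BSA; cpds in DMSO + […] (300 uM stock), 30 min 37C; HTRF cAMP detection.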
RXFP1 antagonist: qHTS Assay for Antagonists of the Relaxin Receptor RXFP1. Relaxin receptor 1 (Homo sapiens), Q9HBX9. HEK293-RXFP1, relaxin-stimulated cAMP HTRF, 30 min; active compounds read low. activity change, negative = inhibition, % at 57.5 µM. 0.59% of 350,000 active. AID 1259400, 2018;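 active means activity change of -60% or lower, but not beyond a set lower limit; inconclusive means change between -60% and -40%, or beyond the set limit; inactive means change above -40%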; further: on the % scale 0 is the no-effect control and ±100 the full control effect
Numbers without * were called inactive; ? = inconclusive; . = not tested or not shown; + = active, no number; ! = not active in a repeat; [ ] = dose if it differs, or a comment. Shown are actives, neighbours in structure and some others; about 0.9% of the full set was active somewhere.

SMILES	RXFP1 agonist	gsp ag	gsp antag	RXFP1 antagonist
N#Cc1c(NC(=O)CSc2nnc(-c3ccccc3)o2)sc2c1CCCC2	3%	1%	22µM*	7
COc1cc2cc(CCOC(=O)c3ccc(C#N)cc3)oc(=O)c2cc1OC	0%	.	-15%	.
Cc1cc(C)nc(SCc2cc(=O)c(OC(=O)c3ccc(S(=O)(=O)N(C)C)cc3)co2)n1	1%	-6%	-20%	.
N=C(N)c1ccc(OCCCOc2ccc(C(=N)N)cc2)cc1	.	.	.	-16
COc1ccc2c(c1)c(=O)oc1cc(O)ccc12	8%	?	2%	13
Cc1ccc(OCc2cc(C(=O)N(C)CCc3nc4ccccc4[nH]3)no2)cc1C	0%	2%	35µM*	-3
O=C(Nc1ccccc1Cl)C(=O)c1cn(CC(=O)N2CCOCC2)c2ccccc12	-2%	-26%	?	8
O=C(Nc1ccccc1C(=O)O)c1ccc(NC(=O)C2CCCCC2)cc1	1%	7%[15.4 µM]	32µM*	?
CCN(CC(=O)Nc1ccccc1C(F)(F)F)C(=O)CN1C(=O)NC2(CCCC2)C1=O	1%	-15%[15.4 µM]	6%	-60*
CCCCn1cc(S(=O)(=O)c2cc(C)ccc2C)c(=O)c2cc(F)c(N3CCC(C)CC3)cc21	0%	.	.	17
NNc1nc2c(Cl)ccc(Cl)c2s1	-3%	33%[15.4 µM]	28µM*	-23
Cc1cccn2c(=O)cc(COc3ccc(NC(=O)C(C)Oc4ccccc4)cc3)nc12 (centres undefined)	3%	.	.	-14
CCn1c2ccccc2c2cc(/C=N/NC(=O)c3ccncc3)ccc21	0%	-2%[15.4 µM]	.	-8
O=C(COc1ccccc1[N+](=O)[O-])Nc1ccc(N2CCN(C(=O)c3cccs3)CC2)cc1	0%	1%[15.4 µM]	28µM*	-28
CCOCCCNCc1ccc(OC)cc1	0%	-5%	7%	-3
CCS(=O)(=O)c1ncc(Cl)c(C(=O)Nc2ccc(S(=O)(=O)N3CCCC(C)C3)cc2)n1 (centres undefined)	2%	-8%[15.4 µM]	?	-119*
CCCC(O)C(CC)CO (centres undefined)	.	.	.	11
Cc1ccc(NC(=O)/C(C#N)=C/c2cc(C)n(-c3ccc(Br)cc3)c2C)cc1C	0%	.	.	-63*
Cc1cccc(C)c1NC(=O)CN(C)C(=O)c1ccccc1Sc1ccccc1C#N	-2%	-19%	-9%	0
CCN(CC)S(=O)(=O)c1cccc(N=Nc2c(O)c3ccccc3oc2=O)c1	16µM*	?	3%	-3
S=c1[nH]c2nc(Cl)c(Cl)nc2[nH]1	.	13µM*	.	3
COc1ccc2cc(C#N)c(N3CCN(C(=O)c4ccccc4C)CC3)nc2c1	-2%	-22%	40µM*	10
CCOc1ccc(Nc2nn(-c3ccc(OC(F)(F)F)cc3)nc2C(C)=O)cc1	0%	.	.	-3
Cc1c(-c2ccc(Cl)cc2)c(=O)oc2ccc(OC(=O)N3CCOCC3)cc12	1%	.	.	-11
Cc1cc(Nc2cccc(C(F)(F)F)c2)n2nc(C)nc2n1	1%	2%	6%	-3
SMILES	RXFP1 agonist	gsp ag	gsp antag	RXFP1 antagonist
CC(C)(C)c1ccc(OCc2ccc(C(=O)Nc3cccnc3)o2)cc1	-3%	?	?	-64*
CC(=O)N[C@@H](CO)C(=O)N[C@@H](CC(=O)O)C(=O)N[C@@H](CCCCN)C(=O)N1CCC[C@H]1C(=O)O	.	.	.	-10
O=C(NCc1cccc(Cl)c1)C1CCCN(c2nn3cc(-c4ccc(F)cc4)nc3s2)C1 (centres undefined)	4%	.	.	-19
CCOc1ccc(S(=O)(=O)Nc2ccccc2SC)c2cccnc12	-3%	-16%	13µM*	7
COc1cc(/C=N/NC(=O)c2ccccn2)ccc1OC(=O)c1ccccc1Br	0%	-16%[15.4 µM]	?	-97*
CC1(C)SC2C(NC(=O)C(c3ccccc3)S(=O)(=O)O)C(=O)N2C1C(=O)O (centres undefined)	.	.	.	-10
CCOc1ccc(NC(=O)Cn2sc3nc(C)cc(C)c3c2=O)cc1	6%	-2%[15.4 µM]	-2%	-66*
COc1cccc(Nc2sc(C(=O)c3ccc(F)cc3)c(N)c2C(=O)NCc2ccc(C)cc2)c1	2%	.	.	-10
Cc1ccc2[nH]cc(C(c3ccccc3)c3cccs3)c2c1 (centres undefined)	6%	.	.	-72*
CC(=O)c1ccc(S(=O)(=O)Nc2cccc(-c3ccc(N4CCCC4)nn3)c2)cc1	2%	.	.	2
O=C(NCCOC(=O)c1ccc(S(=O)(=O)N2CCOCC2)cc1)c1cccnc1	23%	28µM*	5%	9
CCC(=O)NC(c1cccs1)c1cc([N+](=O)[O-])c2cccnc2c1O (centres undefined)	3%	-37%	?	?
CC(c1ccccc1)N1C(=O)c2ccc(C(=O)Nc3ccccc3C(=O)O)cc2C1=O (centres undefined)	2%	-1%	16µM*	-74*
COc1ccc(CN(C)CC(=O)Nc2cc3oc4ccccc4c3cc2OC)c(OC)c1	3%	-27%	?	-15
CCCCCCCCC/C(=N\O)c1ccccn1	-1%	4%[15.4 µM]	8%	-69*
O=C(Nc1ccccc1)c1ccc(=O)n(Cc2ccc(F)c(F)c2)c1	-1%	-2%	-11%	-62*
CCC(=O)OCCNc1cc(Sc2nccn2C)c2nonc2c1[N+](=O)[O-]	6%	-25%	-20%	-90*
CN(C)CCCNC(=S)N(Cc1cccs1)Cc1cc2cc3c(cc2[nH]c1=O)OCCO3	1%	?	2%	-63*
Cc1cc(O)c(CN2CCN(c3ccccc3)CC2)c2oc(=O)cc(C)c12	18µM*	.	.	-8
CCOC(=O)C(=CNc1cc(C)ccc1[N+](=O)[O-])C(=O)OCC	0%	-12%	?	-7
Cn1c(=O)cc(SCC(=O)NCCCN2CCOCC2)c2ccc(Cl)cc21	12%	28µM*	6%	17
CCCCN(C)C(=O)C1CCC(CNS(=O)(=O)c2ccc(Cl)cc2)CC1 (centres undefined)	1%	.	.	-19
COc1cc2ccccc2cc1C(=O)Nc1ccc(Cc2ccncc2)cc1	1%	-4%	35µM*	-15
Cc1csc(NC(=O)Cc2ccccc2Cl)n1	4%	?	0%	-14
CC1CCCCC1NC(=O)CCn1c(=S)[nH]c2ccccc2c1=O (centres undefined)	.	-1%	.	-13
CN1C/C(=C/c2ccncc2)C(=O)/C(=C/c2ccncc2)C1	1%	?	11%	-30
COc1ccc(C(=O)COC(=O)c2n[nH]c3ccccc23)c(OC)c1	-1%	-4%[15.4 µM]	-8%	-18
CCOC(=O)c1c(-c2ccccc2)oc2ccc(OCC(O)CNCCN(C)C)cc12 (centres undefined)	0%	8%[15.4 µM]	13%	-100*
O=C(CCCn1c(=S)[nH]c2cc3c(cc2c1=O)OCO3)NCCc1ccc(Cl)cc1	.	?	.	-29
CCN(CC)S(=O)(=O)c1ccc(OC)c(NC(=O)CSCc2c(C)noc2C)c1	.	18µM*	4%	14
